# Among all 360,000 compounds or so, about 25,000 (6.9%) were called active. Another 9% or so got no clear call; they are omitted. The call rests on the fitted dose curve; in most records, active means well fitted inhibition curve with a large enough effect; inconclusive means small, poorly fitted or top-dose-only effect; inactive means flat fitted curve, though single readings scatter. For the sample, actives were picked, then their nearest neighbours and some compounds at random.
# Target: Luciferin 4-monooxygenase (Photinus pyralis) (UniProt P08659)
# Test: qHTS profiling assay for firefly luciferase inhibitor/activator using purifed enzyme and Km concentrations of substrates (counterscreen for miR-21 project); further: nearly all actives have a fitted effect of over 55% in size;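 on activity change, negative = inhibition: plate controls were vehicle for no effect and reference inhibitor for full effect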
# Conditions: purified FLuc, luminescence inhibition; series mostly up to 57.5 µM; activity change, negative = inhibition: at the top concentration
# Outline: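 Biochemical qHTS of compounds, final roughly 60 µM downward over six points, against 10 nM purified firefly luciferase using Km concentrations of substrates (10 uM D-luciferin, 10 uM ATP) in Tris acetate pH 7.5 buffer; luminescence output.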
# Potency means the concentration at half of the fitted maximal effect.
# Sequence of Luciferin 4-monooxygenase (Photinus pyralis) (P08659 whole entry, looked up): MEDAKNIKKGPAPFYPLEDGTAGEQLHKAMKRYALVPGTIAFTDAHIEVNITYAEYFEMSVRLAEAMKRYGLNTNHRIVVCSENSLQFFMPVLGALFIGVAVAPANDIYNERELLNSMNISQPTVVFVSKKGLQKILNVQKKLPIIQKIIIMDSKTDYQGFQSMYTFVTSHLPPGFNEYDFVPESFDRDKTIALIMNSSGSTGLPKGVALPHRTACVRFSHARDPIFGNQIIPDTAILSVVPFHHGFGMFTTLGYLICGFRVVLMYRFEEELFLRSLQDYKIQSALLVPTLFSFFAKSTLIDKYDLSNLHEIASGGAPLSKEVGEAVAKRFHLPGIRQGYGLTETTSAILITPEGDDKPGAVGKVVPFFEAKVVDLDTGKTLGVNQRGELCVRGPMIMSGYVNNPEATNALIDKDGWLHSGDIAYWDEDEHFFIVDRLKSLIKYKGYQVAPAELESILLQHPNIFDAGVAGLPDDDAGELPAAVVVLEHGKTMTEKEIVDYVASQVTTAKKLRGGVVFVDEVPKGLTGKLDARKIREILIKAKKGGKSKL
SMILES,"activity change, negative = inhibition",Potency
Cc1ccccc1Cn1nc(C)c(NC(=O)c2cc(-c3ccc(F)cc3)on2)c1C,3.35% (inactive),
Cc1ccc(NC(=O)Nc2ccc3oc(C)nc3c2)cc1,,1.2 µM (active)
COc1ccccc1-c1nnc(C2CCN(C(=O)c3ccc(Cl)cc3)CC2)o1,-0.92% (inactive),
CC1=Nc2cc(C(=O)NCc3ccc(C)cc3)ccc2Sc2ccc(Cl)cc21,-7.52% (inactive),
Cc1ccccc1N/N=C/c1ccc(N2CCOCC2)cc1,,10.7 µM (active)
CCn1c(SCC(=O)Nc2nccs2)nnc1-c1ccncc1,-0.256% (inactive),
CCCN1CN=C(NS(=O)(=O)c2ccc(NC(C)=O)cc2)NC1,0.883% (inactive),
Cc1ccc(CSc2ccc(S(=O)(=O)N3CCCCC3)cn2)cc1,4.03% (inactive),
CCCCCCCCC(=O)NCCOc1ccccc1,-2.85% (inactive),
CN(c1ccccc1)S(=O)(=O)c1ccc(C(=O)NCCc2ccccc2)cc1,-2.94% (inactive),
CC(C)(C)c1cc2cccnc2n1Cc1ccccc1,-1.13% (inactive),
Cn1c(NN)nc2sc3c(c2c1=O)CCC3,1.61% (inactive),
CCOC(=O)Cc1ccc(NC(=O)Nc2c[nH]c(=O)[nH]c2=O)cc1,-6.71% (inactive),
COc1cccc(C(=O)N(Cc2cccc(Cl)c2)Cc2ccco2)c1,-3.28% (inactive),
O=C(c1cc(COc2c(F)cccc2F)on1)N1CCSCC1,,19 µM (active)
Cc1cccc(N(C)C(=O)CS(=O)(=O)c2cccc3nsnc23)c1,-0.386% (inactive),
O=C(Nc1cccnc1)c1cc(Cl)ccc1Cl,5.5% (inactive),
O=C(CO/N=C/c1ccc(OC(F)F)cc1)NCc1ccc(F)cc1,-10.7% (inactive),
Cc1cc(C)nc(SCc2ccccc2C#N)n1,0.806% (inactive),
Clc1ccc(-c2nnc(SCc3nc4ccccc4s3)o2)cc1,,19 µM (active)
Cc1ccc(S(=O)(=O)NCCNC(C)c2ccc(Br)cc2)cc1 (centres undefined),0.553% (inactive),
CC(=O)C[C@@H](O)CC(=O)[C@H]1OC(=O)CCCCCCc2ccccc21,0.211% (inactive),
CCc1c(C)nc2cc(C)[nH]n2c1=O,4.4% (inactive),
COc1ccc(C(=O)NNC(=O)c2cnccn2)cc1[N+](=O)[O-],6.8% (inactive),
CC(C)Cc1cc(C(=O)NCCc2ccccc2)no1,,10.7 µM (active)
COC(=O)/C(=C1\Oc2ccc(C(C)(C)C)cc2S1)C(F)(F)F,,3.79 µM (active)

SMILES,"activity change, negative = inhibition",Potency
COC(=O)c1c(C)[nH]c(C(=O)NCCc2ccc(S(N)(=O)=O)cc2)c1C,-1.64% (inactive),
COc1cc(OC)cc(C(=O)OCC(=O)Nc2ccc(F)cc2F)c1,-1.29% (inactive),
Cc1ccc(S(=O)(=O)N(NC2=NS(=O)(=O)c3ccccc32)C(=O)c2ccccc2)cc1,7.5% (inactive),
CCCN(CC(=O)Nc1ccccc1C)C(=O)c1ccc2[nH]c3c(c2c1)CC(C)CC3 (centres undefined),-4.18% (inactive),
CCOC(=O)c1cc(-c2ccccc2)n(-c2cccc(C(=O)Nc3cc(OC)cc(OC)c3)c2)c1C,-7.06% (inactive),
CC(=O)Nc1ccc(SC[C@H](Cc2ccccc2)N2CC[C@@H](C)CCC2=O)cc1,4.86% (inactive),
Cc1ccc(C2C=C(c3ccc(Cl)cc3)Nc3nc(NC(=O)CCC(=O)O)nn32)cc1 (centres undefined),-0.821% (inactive),
Cc1ccc(-c2cnc(C3CC3)o2)cc1S(=O)(=O)Nc1cccc(C)c1C,3.16% (inactive),
COc1ccc(CCN(Cc2cc3cccc(C)c3[nH]c2=O)C(=O)N2CCCC2)cc1OC,2.09% (inactive),
Oc1c(C(c2ccccc2Cl)N2CCOCC2)sc2nc(-c3ccco3)nn12 (centres undefined),-18.7% (inactive),
CCOc1ccc2oc(C(=O)N(CC)CC(=O)Nc3ccc(NC(C)=O)cc3)c(C)c2c1,-7.13% (inactive),
CCNC(=O)CCc1nc(-c2ccc(C)cc2)no1,-17.9% (inactive),
COc1cccc(/C(C)=N/Nc2ncc(Cl)cc2Cl)c1,,19 µM (active)
O=S(=O)(NCCCCCCNS(=O)(=O)c1c(F)cccc1F)c1ccc2c(c1)OCCO2,4.33% (inactive),
CCCCN(C(=O)C(CCSC)N1C(=O)c2ccccc2C1=O)c1c(N)n(CCC)c(=O)[nH]c1=O (centres undefined),-0.596% (inactive),
COc1ccc(NC(=O)CCCN2C(=O)CCn3nc(-c4cn(C)c5ccccc45)cc32)cc1OC,-11.5% (inactive),
Cc1cc(NC(=O)CC(C)C)cc(-c2nc3ncccc3o2)c1O,2.31% (inactive),
O=C(Nc1ccc(S(=O)(=O)N2CCc3ccccc3C2)cc1)c1ccccc1,0.419% (inactive),
CCc1ccc(CNCc2c(C(=O)O)n(Cc3ccc(F)cc3Cl)c3cc(OC)ccc23)cc1,-6.35% (inactive),
Cc1ccc(-c2cnc(NCc3ccc(C(C)C)cc3)n2C)cc1,-8.87% (inactive),
COc1ccc(-c2cc(C(=O)N(C)Cc3ccccc3)c3ccccc3n2)cc1,,10.7 µM (active)
O=C(NCc1ccccc1)C1CCN(C(=O)Cc2ccccc2)CC1,4.44% (inactive),
COc1ccc(N2CCN(S(=O)(=O)c3ccc4c(c3)N(C(C)=O)CCO4)CC2)cc1,1.92% (inactive),
Cc1cc(/C=C(/C#N)C(=O)Nc2ccc(Cl)cc2)c(C)n1-c1cccnc1,-4.13% (inactive),
CO[C@H]1[C@@H]2C=CO[C@@H](O[C@H]3O[C@@H](CO)[C@H](O)[C@@H](O)[C@@H]3O)[C@@H]2[C@@]2(CO)O[C@@H]12,0.484% (inactive),
Cc1[nH]c2ccccc2c1C(=O)C(C)Sc1nnc(C2CC2)o1 (centres undefined),1.18% (inactive),

SMILES,"activity change, negative = inhibition",Potency
COc1ccc(-n2c(C)nc3c(cnn3-c3ccc(F)cc3)c2=O)cc1,3.47% (inactive),
CCc1nc2sc3c(Cl)ncnc3c2c2c1CCCC2,0.217% (inactive),
O=S(=O)(Cc1nnnn1-c1ccc(Br)cc1)c1ccc(F)cc1,-2.88% (inactive),
O=C(Nc1ccc(CSc2ccccc2)cc1)c1ccc(CN2CCOCC2)cc1,-7.97% (inactive),
CC(=O)N1c2ccc(S(=O)(=O)N(C)CC(=O)N(C)Cc3ccccc3)cc2CC1C (centres undefined),4.32% (inactive),
CCCOc1ccc(NC(=O)C2OC3OC(C)(C)OC3C3OC(C)(C)OC23)cc1 (centres undefined),7.57% (inactive),
COc1ccccc1Nc1ncnc2c1oc1ccccc12,,13.5 µM (active)
COc1cc(OC)cc(C(=O)Nc2cc3nn(-c4ccccc4)nc3cc2Cl)c1,,5.36 µM (active)
Cn1cnnc1SCC(=O)Nc1ccc(N2CCOCC2)cc1,-16.7% (inactive),
O=C(CSc1oc(-c2ccc(F)cc2)nc1S(=O)(=O)c1ccc(Br)cc1)NC1CCCCC1,-1.9% (inactive),
Cc1ccc(SCC(=O)Nc2ccc3c(c2)OCCO3)cc1,,6.75 µM (active)
COc1ccccc1NC(=O)c1ccc(C)s1,,13.5 µM (active)
COc1ccc(S(=O)(=O)NC(C)c2ccccc2)cc1C(=O)N1CCCCC1 (centres undefined),,1.69 µM (active)
COc1ccc(C)cc1NC(=O)Nc1ccccc1SC,-11.6% (inactive),
CC1(C)CC(N2CCN(C(c3ccccc3)c3ccccc3)CC2)=CC(=[N+]2CCCCC2)C1,1.86% (inactive),
O=S(=O)(c1cccs1)N1CCc2ccccc2C1,2.65% (inactive),
C/C(N)=C(/C#N)C(=O)COC(=O)c1cc(-c2cccc(Br)c2)nc2ccccc12,-18.4% (inactive),
C/C(=N\NC(=O)c1ccc2ccccc2c1)c1cccnc1,,19 µM (active)
COc1ccccc1C(=O)NCC(=O)NCCSc1ccc(Br)cc1,0.478% (inactive),
Cc1ccsc1C(=O)OCC(=O)Nc1cccc(F)c1,-19.3% (inactive),
Cc1ccc(Nc2nc(N3CCOCC3)nc(N3CCOCC3)n2)cc1Cl,-1.72% (inactive),
COc1cc(OC)c(OC)cc1/C=C/c1nc2ccccc2c(=O)n1-c1ccc(Br)c(C)c1,-10% (inactive),
CCNC(=O)Cn1nc(C)n2c(cc3c(OC)cccc32)c1=O,-2.16% (inactive),
Cn1c(-c2ccc(F)cc2)cc2onc(-c3ccccc3Cl)c2c1=O,,2.13 µM (active)
Cc1cccc(N2CCN(C(=O)CCn3c(=O)c4cccn4c4cccnc43)CC2C)c1 (centres undefined),1.02% (inactive),
O=S(=O)(c1ccc(C2CCCCC2)cc1)N1CCN(c2ccc(Cl)c(Cl)c2)CC1,-0.965% (inactive),

SMILES,"activity change, negative = inhibition",Potency
Cc1cc(C(=O)N/N=C/c2cc([N+](=O)[O-])cc(C)c2O)n[nH]1,-0.645% (inactive),
COC(=O)c1ccc(NC(=O)c2cnn(-c3ccc(Cl)cc3)c2C2CCN(C(=O)OC(C)(C)C)CC2)cc1,-5.97% (inactive),
CC(=O)Nc1ccc(NC(=O)C(NS(=O)(=O)c2ccc3c(c2)OCCO3)C(C)C)cc1 (centres undefined),2.54% (inactive),
CCC1(CC)NC(=O)N(Cc2nc3ccccc3s2)C1=O,1.69% (inactive),
CC(C)(C)c1ccc(C(=O)N2CCC(c3nc(-c4ccc(S(=O)(=O)N5CCCC5)cc4)no3)CC2)cc1,-17% (inactive),
Cn1c(NC(=O)c2ccccc2)nc2ccccc21,,6.75 µM (active)
Nc1ccc(N=Nc2ccccc2Cl)c(N)n1,,6.01 µM (active)
CCc1ccc(CNC(=O)c2ccc(CS(=O)c3ccc(Br)cc3)o2)cc1 (centres undefined),-16.3% (inactive),
CCc1nn(CC(=O)Nc2cccc(C)c2C)c(=O)c2cc3sccc3n12,-8.3% (inactive),
CSCCC(NC(=O)c1ccco1)C(=O)Nc1cc(C)ccn1 (centres undefined),,15.1 µM (active)
CCOc1ccc(NC(=S)N2CCC(NC(=O)c3ccccc3)CC2)cc1,0.225% (inactive),
COc1ccc(-c2c(C)c3ccc(O)c(CN4CCN(C)CC4)c3oc2=O)cc1OC,-5.07% (inactive),
COc1ccc(C(=O)CSc2nc(C)cc(C)n2)cc1[N+](=O)[O-],-13.8% (inactive),
Cc1cccc(OCCC(=O)OCc2csc(CC(=O)Nc3ccccc3C)n2)c1,-1.32% (inactive),
CC(C)CN(Cc1c(O)ccc2c(=O)c(-c3ccccc3)coc12)CC(C)C,4.11% (inactive),
O=C(NCC(=O)N(c1ccccc1)C(C(=O)NCC1CCCO1)c1ccccc1)c1cccs1 (centres undefined),1.75% (inactive),
O=C(CSc1nnc(-c2ccccc2O)o1)NC1CCCCC1,1.37% (inactive),
CN(C)S(=O)(=O)c1cc(C(=O)Nc2ccn(C)n2)c(Cl)cc1Cl,3% (inactive),
COCCCNC(=O)CNC(=O)c1nn(-c2ccc(OC)cc2)c(=O)c2ccccc12,-0.501% (inactive),
COC(=O)c1cc(OC)ccc1-c1ccc(OC)cc1,0.668% (inactive),
O=C(/C=C/c1ccc(Cl)cc1)Nc1ccc(Br)cn1,-2.22% (inactive),
COC(=O)c1ccccc1NC(=O)C(Cc1ccccc1)N1Cc2ccccc2C1=O (centres undefined),-3.18% (inactive),
COC(=O)C1(C)NC(c2ccc(F)cc2)C2C(=O)N(c3ccccc3)C(=O)C21 (centres undefined),-0.999% (inactive),
Cc1ccc(S(=O)(=O)N2CCN(C(=O)c3ccccc3-c3nc4ccccc4s3)CC2)c(C)c1,0.348% (inactive),
O=C(CSc1nc2c(c(=O)[nH]1)CN(Cc1ccc3c(c1)OCO3)CC2)Nc1cc(F)ccc1F,-4.96% (inactive),
CCC(=O)N1CCc2cc(Br)cc(S(=O)(=O)CCC(=O)N3CCN(c4ccc(F)cc4)CC3)c21,4.84% (inactive),
